Source: PubChem BioAssay (NCATS)
“And” between values parts separate entries of the source, which are not always exact repeats. Identical values can stand only once. Records with an inconclusive call do not appear. The source made the active and inactive calls. Unless noted, calls follow the shape of the dose curve; as a rule, active = well fitted curve in the direction sought with a large enough effect; inconclusive = small, poorly fitted or top-dose-only effect, or another doubt; inactive = no such curve, though single readings can be large; an effect the other way counts as inactive or inconclusive.

Tests used:
[1] = Cell Viability - SK-N-SH (AID 435; calls by dose curve;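 also: potency is read from the fitted curve at half-maximal effect; compound exposure lasted 40 h at 37 °C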); settings: SK-N-SH neuroblastoma cell viability qHTS
Summary of the method: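 Luminescent ATP signal served as the viability read-out after 40 hours of compound treatment of human neuroblastoma SK-N-SH cells. Concentration-response data, scaled between DMSO and 100 uM tamoxifen, gave AC50 values by standard Hill modeling.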

[2] = Cell Viability - Renal Proximal Tubule (AID 545); settings: renal proximal tubule cells viability; series mostly up to 91.7 µM; also: nearly all actives have a fitted effect of over 40% in size
Summary of the method: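 Luminescent ATP signal (CellTiter-Glo) served as the viability read-out after 40 hr compound exposure of freshly isolated rat proximal tubule cells at 37 °C. Concentration-dependent ATP loss was fitted with the Hill equation to give AC50.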

[3] = Cellular Toxicity (caspase-3) HepG2 (AID 654); settings: HepG2 caspase-3 activation, luminescence, 0% = DMSO only, 100% = tamoxifen; series mostly up to 92.2 µM;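 also: cells exposed to compound for 16 hours before reading; 0% = DMSO alone and 100% = caspase signal from 100 µM tamoxifen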
Summary of the method: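 Concentration-response AC50 values reflect caspase-3/7 induction in HepG2 cells after 16 hours of compound exposure, quantified by luminescence from liberated aminoluciferin and referenced to 100 uM tamoxifen as full stimulation.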

[4] = Cellular Toxicity (caspase-3) SK-N-SH (AID 661); settings: SK-N-SH caspase-3 activation, qHTS; series mostly up to 91.7 µM;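 also: 0% = DMSO basal and 100% = 10 µM staurosporine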
Summary of the method: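 Apoptosis readout in SK-N-SH neuroblastoma: Caspase-Glo 3/7 luminescence following 16 hr treatment in complete culture medium. Normalization used DMSO and 10 uM staurosporine controls.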

[5] = Cell Viability - LYMP2-004 (AID 966); settings: LYMP2-004 lymphoblastoid cell viability, qHTS; series mostly up to 92.2 µM;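 also: cells exposed to compound for 24 h; plate controls were DMSO only for no effect and tetraoctylammonium bromide control for full effect; nearly all actives have a fitted effect of over 65% in size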
Summary of the method: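 Viable-cell number estimated from ATP luminescence (CellTiter-Glo) in 2500 human lymphoblastoid cells/well after 24 hr at 37 C with compound. AC50 fitted to the standard Hill equation.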

[6] = Cell Viability - LYMP2-015 (AID 971); settings: LYMP2-015 lymphoblastoid cell viability; series mostly up to 92.2 µM;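 also: cells exposed to compound for 24 h; 0% = DMSO only and full effect = 92 µM tetraoctylammonium bromide; nearly all actives have a fitted effect of over 55% in size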
Summary of the method: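 AC50 values reflect Hill-model fits of ATP-based luminescence (CellTiter-Glo) from a human lymphoblastoid line, 2500 cells/well, treated 24 hr at 37 C.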

[7] = Cell Viability - LYMP2-010 (AID 981); settings: LYMP2-010 lymphoblastoid cell viability, qHTS; series mostly up to 92.2 µM;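 also: cells exposed to compound for 24 hours at 37 °C; % is scaled to controls: 0 for no effect and ±100 for the full control effect; nearly all actives have a fitted effect of over 55% in size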
Summary of the method: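 This 24 hr viability screen uses LYMP2-010 lymphoblastoid cells, quantifies ATP via luciferase luminescence, and derives AC50 from Hill fits of qHTS concentration-response data.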

[8] = Cell Viability - LYMP2-012 (AID 982); settings: LYMP2-012 lymphoblastoid cell viability qHTS; series mostly up to 92.2 µM;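 also: cellular ATP by luciferase luminescence where a drop means cytotoxicity; cells exposed to compound for one day before reading; 0% = DMSO only and full loss = 92 µM tetraoctylammonium bromide; nearly all actives have a fitted effect of over 55% in size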
[9] = Cell Viability - LYMP2-018 (AID 985); settings: LYMP2-018 lymphoblastoid cells, viability (qHTS); series mostly up to 92.2 µM;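 also: plate controls were DMSO only for no effect and tetraoctylammonium bromide at 92 µM for full effect; nearly all actives have a fitted effect of over 50% in size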
Summary of the method: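 In this qHTS viability assay, cells are treated for 24 hr and cellular ATP is quantified by luciferase-based luminescence, with tetraoctylammonium bromide as positive control.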

[10] = Cell Viability - LYMP2-020 (AID 986); settings: series mostly up to 92.2 µM;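 also: cells exposed to compound for 24 h at 37 °C; plate controls were DMSO only for no effect and tetraoctylammonium bromide at 92 µM for full effect; nearly all actives have a fitted effect of over 55% in size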
Summary of the method: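 Cells at 2500 per well receive a 24 hr compound exposure at 37 C. Viability is measured as ATP-dependent luciferase luminescence, with AC50 modeled from qHTS concentration-response curves.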

[11] = qHTS assay for small molecule agonists of retinoid X receptor alpha signaling (AID 588544; calls by dose curve;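 as to activation: 0% = DMSO basal wells and 100% = reference agonist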); settings: HEK293T RXRa-UAS-bla, beta-lactamase reporter, 18 h; 530 nm emission
[12] = biological target: Retinoic acid receptor RXR-alpha (Homo sapiens) (UniProt P19793); test: as above; settings: HEK293T RXRa-UAS-bla, beta-lactamase reporter, 18 h; series mostly up to 76.7 µM
Chain of Retinoic acid receptor RXR-alpha (Homo sapiens) (P19793 whole entry, looked up): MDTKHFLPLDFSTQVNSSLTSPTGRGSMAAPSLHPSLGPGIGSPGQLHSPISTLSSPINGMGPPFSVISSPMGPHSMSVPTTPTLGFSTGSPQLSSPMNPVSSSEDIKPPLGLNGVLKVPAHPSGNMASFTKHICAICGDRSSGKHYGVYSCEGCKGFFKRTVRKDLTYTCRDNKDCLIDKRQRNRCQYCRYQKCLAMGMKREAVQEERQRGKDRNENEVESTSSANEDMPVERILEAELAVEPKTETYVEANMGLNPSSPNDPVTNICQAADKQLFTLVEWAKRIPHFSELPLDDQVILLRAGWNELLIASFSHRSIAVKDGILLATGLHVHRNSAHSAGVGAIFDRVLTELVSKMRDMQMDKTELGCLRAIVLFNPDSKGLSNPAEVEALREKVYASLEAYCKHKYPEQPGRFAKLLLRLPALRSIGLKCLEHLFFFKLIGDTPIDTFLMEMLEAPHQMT

[13] = biological target: Thyroid hormone receptor beta (Homo sapiens) (UniProt P10828); test: qHTS assay for small molecule agonists of thyroid hormone receptor beta signaling (AID 588545; calls by dose curve;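 also: 0% = DMSO only and 100% = 10 nM T3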); settings: TR-UAS-bla GripTite HEK 293, beta-lactamase ratio, agonist mode, 18 h; series mostly up to 76.7 µM
Chain of Thyroid hormone receptor beta (Homo sapiens) (P10828 whole entry, looked up): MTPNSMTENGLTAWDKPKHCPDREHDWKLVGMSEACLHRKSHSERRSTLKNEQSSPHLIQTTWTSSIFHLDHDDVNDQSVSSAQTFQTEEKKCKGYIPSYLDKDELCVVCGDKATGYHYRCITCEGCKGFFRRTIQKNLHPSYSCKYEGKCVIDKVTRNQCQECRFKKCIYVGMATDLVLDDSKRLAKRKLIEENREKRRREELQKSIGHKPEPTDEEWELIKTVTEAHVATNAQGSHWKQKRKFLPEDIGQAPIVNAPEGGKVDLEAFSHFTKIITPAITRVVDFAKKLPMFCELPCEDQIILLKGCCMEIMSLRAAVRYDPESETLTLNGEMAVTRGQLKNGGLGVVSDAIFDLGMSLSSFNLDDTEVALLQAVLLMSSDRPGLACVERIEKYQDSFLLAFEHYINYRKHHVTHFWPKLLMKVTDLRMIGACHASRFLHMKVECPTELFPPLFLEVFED
Summary of the method: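 TR-UAS-bla-GripTite HEK 293 cells in medium with 2% charcoal/dextran FBS, 0.1 mM NEAA and 1 mM sodium pyruvate were treated with titrated compounds for 18 hrs at 37 C. Beta-lactamase reporter was read with CCF4 dye (ex 405, em 460/530 nm); EC50 from Hill fits.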

[14] = qHTS assay for small molecule antagonists of retinoid X receptor alpha signaling (AID 588546; active = well fitted inhibition curve with a large enough effect in the signal ratio, with a control signal flat, not every such curve was filed as active; the % refers to the signal ratio;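 also: cells stimulated with 9-cis-retinoic acid as agonist; % is scaled to controls: 0 for no effect and ±100 for the full control effect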); settings: HEK293T RXRa-UAS-bla, beta-lactamase ratio, antagonist mode; measured here: W530 green channel, cytotoxicity proxy
Summary of the method: (§1)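 Beta-lactamase reporter inhibition, read as CCF4 fluorescence ratio (ex 405, em 460/530 nm) after 2 h at RT. HEK293T UAS-bla cells, 2500/well, were stimulated with 9-cis-RA at 500 or 100 nM final alongside test compound for 18 h at 37 C.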

[15] = biological target: Retinoic acid receptor RXR-alpha (Homo sapiens) (UniProt P19793); test: as above; settings: HEK293T RXRa-UAS-bla, beta-lactamase ratio, antagonist mode
Summary of the method: as §1

[16] = qHTS assay for environmental chemicals that activate the Aryl hydrocarbon Receptor (AhR) signaling pathway (AID 651777); settings: 1A2-DRE human hepatoma cells, luciferase, 24 h; activation: stronger effect = higher value; also: % of control where 0% means no effect; nearly all actives have a fitted effect of over 15% in size
Summary of the method: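 Following a 24 hr incubation with test chemicals at 37 C and 5% CO2, 1A2-DRE human hepatoma cells received One-Glo reagent; after 30 min at room temperature, luciferase output reflected CYP1A2 induction via AhR.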

[17] = biological target: Nuclear receptor ROR-gamma (Homo sapiens) (UniProt P51449); test: qHTS assay for small molecule antagonists of the retinoid-related orphan receptor gamma (ROR-gamma) signaling pathway (AID 651802); settings: ROR-gamma antagonist cell reporter assay; series mostly up to 92.2 µM;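 also: CHO cells with doxycycline-induced ROR-gamma expression; luciferase reporter luminescence driven by ROR response element; % is scaled to controls: 0 for no effect and ±100 for the full control effect; nearly all actives have a fitted effect of over 60% in size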
Chain of Nuclear receptor ROR-gamma (Homo sapiens) (P51449 whole entry, looked up): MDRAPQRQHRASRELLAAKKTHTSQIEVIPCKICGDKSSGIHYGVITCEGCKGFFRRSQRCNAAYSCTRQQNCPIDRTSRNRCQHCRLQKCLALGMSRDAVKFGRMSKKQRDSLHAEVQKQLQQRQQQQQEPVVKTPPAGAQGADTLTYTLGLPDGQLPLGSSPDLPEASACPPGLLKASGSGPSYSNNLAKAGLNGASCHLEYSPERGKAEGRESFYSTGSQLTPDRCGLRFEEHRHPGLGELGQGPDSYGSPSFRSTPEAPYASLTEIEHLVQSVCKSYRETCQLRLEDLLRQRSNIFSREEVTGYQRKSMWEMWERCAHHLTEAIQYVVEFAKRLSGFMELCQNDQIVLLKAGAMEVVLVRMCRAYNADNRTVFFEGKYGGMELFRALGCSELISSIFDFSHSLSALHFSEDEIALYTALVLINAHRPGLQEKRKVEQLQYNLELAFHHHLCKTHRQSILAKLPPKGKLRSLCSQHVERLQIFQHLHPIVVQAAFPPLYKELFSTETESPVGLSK
Summary of the method: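 Doxycycline-induced reporter activity in engineered CHO cells (TET-inducible ROR, RORE-LUC) was measured by luminescence after 16hr compound exposure at 37C.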

[18] = qHTS assay for cell viability of the p53RE-bla HCT-116 cell line (AID 743292); settings: p53RE-bla HCT-116 viability, ATP luminescence, 16 h; series mostly up to 95 µM
Summary of the method: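 After plating at 4,000 cells per well and a 5 h rest at 37 C, HCT-116 cells carrying p53RE-bla received test chemicals in DMSO. Sixteen hours later at 37 C, CellTiter-Glo was added and luminescence recorded following 30 min at room temperature.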

[19] = biological target: Cytochrome P450 3A4 (Homo sapiens) (UniProt P08684); test: qHTS Assay for Inhibitors and Substrates of Cytochrome P450 3A4 (AID 884); settings: recombinant CYP3A4, Luciferin-PPXE luminescence; series mostly up to 57.1 µM; also: % is scaled to controls: 0 for no effect and ±100 for the full control effect; nearly all actives have a fitted effect of over 50% in size
Chain of Cytochrome P450 3A4 (Homo sapiens) (P08684 whole entry, looked up): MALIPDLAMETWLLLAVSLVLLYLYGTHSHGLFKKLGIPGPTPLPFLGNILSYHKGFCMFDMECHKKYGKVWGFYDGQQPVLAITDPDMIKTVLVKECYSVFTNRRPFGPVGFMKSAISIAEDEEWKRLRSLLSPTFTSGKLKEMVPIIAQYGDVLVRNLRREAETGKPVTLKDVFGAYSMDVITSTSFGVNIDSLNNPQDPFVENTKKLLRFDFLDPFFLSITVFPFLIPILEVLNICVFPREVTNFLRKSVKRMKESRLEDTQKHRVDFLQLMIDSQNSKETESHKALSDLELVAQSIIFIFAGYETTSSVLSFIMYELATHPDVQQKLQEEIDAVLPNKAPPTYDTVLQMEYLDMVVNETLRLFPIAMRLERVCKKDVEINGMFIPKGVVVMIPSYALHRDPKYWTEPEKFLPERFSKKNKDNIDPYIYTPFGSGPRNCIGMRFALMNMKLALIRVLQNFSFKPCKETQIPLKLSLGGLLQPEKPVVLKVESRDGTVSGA
Summary of the method: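 Luminescent readout of luciferin produced by CYP3A4 (20 nM) dealkylation of Luciferin-PPXE, 25 uM (its KM). NADPH-driven reaction ran 60 min at RT after 10 min compound preincubation; data scaled to 57 uM ketoconazole as 100% inhibition.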

[20] = biological target: Voltage-gated inwardly rectifying potassium channel KCNH2 (Homo sapiens) (UniProt Q12809); test: qHTS Assay for Small Molecule Inhibitors of the Human hERG Channel Activity (AID 588834); settings: U2OS BacMam hERG, FluxOR thallium flux fluorescence; series mostly up to 92.2 µM;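 also: top concentration of the series differs between compounds; % is scaled to controls: 0 for no effect and ±100 for the full control effect; lower thallium flux fluorescence means stronger hERG block; nearly all actives have a fitted effect of over 50% in size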
Chain of Voltage-gated inwardly rectifying potassium channel KCNH2 (Homo sapiens) (Q12809 whole entry, looked up): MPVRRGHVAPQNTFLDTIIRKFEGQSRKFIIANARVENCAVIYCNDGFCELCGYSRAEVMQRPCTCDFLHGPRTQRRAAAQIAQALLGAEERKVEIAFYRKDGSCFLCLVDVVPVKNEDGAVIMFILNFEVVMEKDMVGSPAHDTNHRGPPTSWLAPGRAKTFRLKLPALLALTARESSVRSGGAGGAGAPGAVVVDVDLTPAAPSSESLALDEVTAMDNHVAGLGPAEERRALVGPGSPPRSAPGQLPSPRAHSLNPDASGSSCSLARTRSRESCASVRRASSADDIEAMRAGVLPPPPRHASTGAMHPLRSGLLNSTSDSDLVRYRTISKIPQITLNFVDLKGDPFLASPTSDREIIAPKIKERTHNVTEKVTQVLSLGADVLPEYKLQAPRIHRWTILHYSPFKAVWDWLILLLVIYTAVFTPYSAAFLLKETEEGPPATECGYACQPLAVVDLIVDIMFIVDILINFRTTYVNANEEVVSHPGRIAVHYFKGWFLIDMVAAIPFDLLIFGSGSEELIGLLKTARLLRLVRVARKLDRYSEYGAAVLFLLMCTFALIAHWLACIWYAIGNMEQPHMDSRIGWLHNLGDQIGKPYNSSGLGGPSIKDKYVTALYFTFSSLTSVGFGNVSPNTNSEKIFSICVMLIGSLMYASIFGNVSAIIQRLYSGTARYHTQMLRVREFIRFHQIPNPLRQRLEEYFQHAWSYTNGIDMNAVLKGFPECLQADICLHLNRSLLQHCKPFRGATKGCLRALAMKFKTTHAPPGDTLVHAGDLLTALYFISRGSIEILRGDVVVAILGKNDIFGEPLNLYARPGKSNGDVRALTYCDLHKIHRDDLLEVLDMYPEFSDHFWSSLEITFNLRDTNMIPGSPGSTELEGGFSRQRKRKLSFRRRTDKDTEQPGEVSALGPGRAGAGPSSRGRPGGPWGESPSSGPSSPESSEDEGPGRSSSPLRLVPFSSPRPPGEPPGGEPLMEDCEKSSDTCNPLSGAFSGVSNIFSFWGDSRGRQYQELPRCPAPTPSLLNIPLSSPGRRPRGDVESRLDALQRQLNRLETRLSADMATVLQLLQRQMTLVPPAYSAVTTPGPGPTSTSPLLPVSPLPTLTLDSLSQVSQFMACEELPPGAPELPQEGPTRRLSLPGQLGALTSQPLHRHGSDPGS
Summary of the method: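 Step 1: BacMam hERG transduction of U2OS, 4 hrs RT. Step 2: overnight 37 °C, plate 2000 cells/well, 4 hr. Step 3: FluxOR load, compound 10 min, stimulate, read fluorescence.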

CCOP(=S)(OCC)SCCSCC
7.97% and -18.3%: max response [14]
inactive: Potency [1] > 92 µM | outcome [2] | outcome [3] | Potency [4] | Potency [5] | Potency [6] | Potency [7] | Potency [8] | Potency [9] | Potency [10] | outcome [12] | Potency [13] | max response [15] -3% and -2.15% | activation [16] 1.01% and -2.18% | Potency [17] | Potency [18]
-7.08% and 7.34%: max response [11]

O=[N+]([O-])CCO
inactive: Potency [1] > 92 µM | outcome [2] | outcome [3] | Potency [4] | Potency [19] | Potency [5] | Potency [6] | Potency [7] | Potency [8] | Potency [9] | Potency [10] | outcome [12] | Potency [13] | max response [15] -8.95% | Potency [20] | activation [16] -2.02% | Potency [17] | Potency [18]
2.49%: max response [14]
10.9%: max response [11]

CCNCC
-7.47%: max response [11]
inactive: Potency [1] > 92 µM | outcome [2] | Potency [4] | Potency [19] | Potency [5] | Potency [6] | Potency [7] | Potency [8] | Potency [9] | Potency [10] | outcome [12] | Potency [13] | Potency [20] | activation [16] -0.962% | Potency [17] | Potency [18]

CC(Cl)CCl (stereo not given)
-14.1%: max response [11]
-10%: max response [14]
inactive: Potency [1] > 92 µM | outcome [2] | outcome [3] | Potency [19] | Potency [5] | Potency [6] | Potency [7] | Potency [8] | Potency [9] | Potency [10] | outcome [12] | Potency [13] | max response [15] -6.12% | Potency [20] | activation [16] 0.102% | Potency [17]

ClCc1ccccn1
3.04% and -6.39%: max response [14]
inactive: Potency [1] > 92 µM | outcome [2] | outcome [3] | Potency [4] | Potency [19] | Potency [5] | Potency [6] | Potency [7] | Potency [8] | Potency [9] | Potency [10] | outcome [12] | Potency [13] | max response [15] -12.8% and -17% | Potency [20] | activation [16] -0.85% and 1.26% | Potency [17] | Potency [18]
-5.13% and -0.246%: max response [11]

[O-][Cl+2]([O-])O
6.62%: max response [11]
inactive: Potency [1] > 92 µM | outcome [2] | outcome [3] | Potency [4] | Potency [19] | Potency [5] | Potency [6] | Potency [7] | Potency [8] | Potency [9] | Potency [10] | outcome [12] | max response [15] -4.77% | Potency [20] | activation [16] 0.0972% | Potency [18]
-3.35%: max response [14]

CCOP(=O)(OCC)OCC
-8.04% and -7.35%: max response [11]
inactive: Potency [1] > 92 µM | outcome [2] | outcome [3] | Potency [4] | Potency [19] | Potency [5] | Potency [6] | Potency [7] | Potency [8] | Potency [9] | Potency [10] | outcome [12] | Potency [13] | max response [15] 10.3% and -4.1% | Potency [20] | activation [16] -0.171% and -0.669% | Potency [17] | Potency [18]
9.41% and -13.4%: max response [14]

CCCCCOC(=O)c1ccccc1C(=O)OCCCCC
-5.52%: max response [14]
inactive: Potency [1] > 92 µM | outcome [2] | outcome [3] | Potency [4] | Potency [5] | Potency [6] | Potency [7] | Potency [8] | Potency [9] | Potency [10] | outcome [12] | Potency [13] | max response [15] -6.11% | activation [16] 0.174% and 4.48% | Potency [17] | Potency [18]
-10.9% and 3.25%: max response [11]

ClCCBr
inactive: Potency [1] > 92 µM | outcome [2] | outcome [3] | Potency [4] | Potency [19] | Potency [5] | Potency [6] | Potency [7] | Potency [8] | Potency [9] | Potency [10] | outcome [12] | Potency [13] | max response [15] -1.05% | Potency [20] | activation [16] 3.31% | Potency [17] | Potency [18]
-4.86%: max response [14]
-16.9%: max response [11]

C=COC(C)=O
inactive: Potency [1] > 92 µM | outcome [2] | outcome [3] | Potency [4] | Potency [19] | Potency [5] | Potency [6] | Potency [7] | Potency [8] | Potency [9] | Potency [10] | outcome [12] | Potency [13] | max response [15] -3.99% | Potency [20] | activation [16] 1.36% | Potency [17] | Potency [18]
-12.3%: max response [14]
-12.6%: max response [11]

CCOS(C)(=O)=O
-8.7%: max response [14]
-9.22%: max response [11]
inactive: Potency [1] > 92 µM | outcome [2] | outcome [3] | Potency [4] | Potency [19] | Potency [5] | Potency [6] | Potency [7] | Potency [8] | Potency [9] | Potency [10] | outcome [12] | max response [15] -0.383% | Potency [20] | activation [16] 0.384% | Potency [17] | Potency [18]

c1ccc(NNc2ccccc2)cc1
inactive: Potency [1] > 92 µM | outcome [2] | outcome [3] | Potency [4] | Potency [19] | Potency [6] | Potency [7] | Potency [8] | Potency [9] | Potency [10] | outcome [12] | Potency [13] | max response [15] 1.29% and 6.1% | Potency [17] | Potency [18]
-8.78% and -5.97%: max response [14]
-6.25% and -9.7%: max response [11]

O=[N+]([O-])c1ccccc1O
inactive: Potency [1] > 92 µM | outcome [2] | outcome [3] | Potency [4] | Potency [19] | Potency [5] | Potency [6] | Potency [7] | Potency [8] | Potency [9] | Potency [10] | outcome [12] | Potency [13] | max response [15] -20.2% | Potency [20] | activation [16] 0.0323% | Potency [17] | Potency [18]
-5.99%: max response [14]
-4.21%: max response [11]
